Values joined by “and” are separate entries in the source; they are usually repeats but may differ in a detail not shown here. Identical values can stand only once. Records with an inconclusive call do not appear. Active and inactive are the calls of the source. Calls come from the whole dose curve; as a rule, active = well fitted inhibition curve with a large enough effect; inconclusive = small, poorly fitted or top-dose-only effect; inactive = flat fitted curve, though single readings scatter.
Key:
CRL-7250 = normal cell line; experiment: Cytotoxic Profiling of Annotated Libraries Using Quantitative High-Throughput Screening (AID 1296008); conditions: Five cell lines viability, CellTiter-Glo ATP luminescence, 48-72 h; max response: active compounds read low
Outline: (§1)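 Cytotoxicity was measured as CellTiter-Glo ATP luminescence, read after 10 min at room temperature. Compound treatment of the cells lasted 48 or 72 hr at 37 degrees Celsius in a qHTS format.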

HEK293 = experiment: as above; conditions: Five cell lines viability, CellTiter-Glo ATP luminescence, 48-72 h; max response: active compounds read low
Outline: as §1

HaCat [1] = experiment: as above; conditions: Five cell lines viability, CellTiter-Glo ATP luminescence, 48-72 h; max response: active compounds read low
Outline: as §1

NIH3T3 = experiment: as above; conditions: Five cell lines viability, CellTiter-Glo ATP luminescence, 48-72 h; max response: active compounds read low
Outline: as §1

HACAT [2] = experiment: qHTS assay to identify novel small-molecules to repurpose for Merkel cell carcinoma treatment (AID 1296009); conditions: MCC and control cell lines, CellTiter-Glo viability, 72 h; at 44.8 µM (top of the series) unless noted
Outline: (§2)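 Cell viability measured by CellTiter-Glo following 72 hr compound treatment at 37 degree celsius, with NPC and MIPE libraries tested in 8- and 11-point concentration series.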

MCC-13 = experiment: as above; conditions: MCC and control cell lines, CellTiter-Glo viability, 72 h; series mostly up to 46 µM
Outline: as §2

MKL-1 = experiment: as above; conditions: MCC and control cell lines, CellTiter-Glo viability, 72 h; series mostly up to 46 µM
Outline: as §2

HEK293T = experiment: as above; conditions: MCC and control cell lines, CellTiter-Glo viability, 72 h; at 44.8 µM (top of the series) unless noted
Outline: as §2

MCC-26 = experiment: as above; conditions: MCC and control cell lines, CellTiter-Glo viability, 72 h; series mostly up to 46 µM
Outline: as §2

KB-3-1 = experiment: Cytotoxic Profiling of Annotated Libraries Using Quantitative High-Throughput Screening (AID 1296008); conditions: Five cell lines viability, CellTiter-Glo ATP luminescence, 48-72 h; max response: active compounds read low
Outline: as §1
% is set by controls: 0 for no effect and ±100 for the full control effect; potency is the fitted concentration of half-maximal effect.
Note: nearly all actives have a fitted effect of over 60% in size.

CN1[C@@H]2CC[C@H]1CC(OC(=O)C(CO)c1ccccc1)C2 (some centres undefined)
inactive: max response (CRL-7250) -9.68% | max response (HEK293) 2.75% | max response (HaCat [1]) -9.85% | max response (NIH3T3) 3.27%

COC(=O)Nc1nc2ccc(C(=O)C3CC3)cc2[nH]1
active: Potency (CRL-7250) 2990 nM | Potency (HEK293) 750 nM | Potency (MCC-13) 7500 nM
inactive: outcome (HaCat [1]) | outcome (HACAT [2])

COC(=O)c1nc(Cl)c(Cl)nc1N
active: Potency (CRL-7250) 5310 nM | Potency (HEK293) 841 nM | Potency (NIH3T3) 10600 nM | Potency (MCC-13) 944 nM | Potency (MKL-1) 1330 nM

Cc1nc2ccccc2n1Cc1ccc(Cl)cc1
inactive: max response (NIH3T3) -22.4% | Potency (MCC-13)
active: Potency (CRL-7250) 2110 nM | Potency (HEK293) 1680 nM

CN1[C@@H]2CC[C@H]1CC(OC(c1ccccc1)c1ccccc1)C2 (some centres undefined)
inactive: max response (CRL-7250) 0.151% | max response (HEK293) -16.7% | outcome (HaCat [1]) | max response (NIH3T3) -0.104% | outcome (HACAT [2])

CN1CC(=O)N/C1=N/C(=O)Nc1cccc(Cl)c1
inactive: max response (CRL-7250) 2.65% | outcome (HEK293) | outcome (HaCat [1]) | max response (NIH3T3) -0.466% | outcome (HACAT [2]) | outcome (HEK293T) | Potency (MCC-13) | Potency (MKL-1)

C/C(=N\O)c1ccc(OCC(=O)N2CCCCC2)cc1
inactive: max response (CRL-7250) -1.81% | max response (HEK293) 2.8% | max response (HaCat [1]) 2.33% | max response (NIH3T3) -0.0363% | Potency (MCC-13) | Potency (MKL-1)

O=C(O)c1ccccc1Nc1cccc(C(F)(F)F)c1
inactive: max response (CRL-7250) 0.849% | max response (HEK293) 3.56% | max response (NIH3T3) -2.26% | Potency (MCC-13) | Potency (MCC-26) | Potency (MKL-1)

Nc1ccc(O)c([N+](=O)[O-])c1
inactive: max response (CRL-7250) 4.51% | max response (HEK293) -8.71% | outcome (HaCat [1]) | outcome (HACAT [2]) inactive [at 92 µM] | Potency (MCC-13)

N=C1N=C(N)c2cc3ccccc3cc21
active: Potency (CRL-7250) 17200 nM | Potency (HEK293) 19300 nM | Potency (NIH3T3) 10900 nM | Potency (MCC-13) 43300 nM | Potency (MKL-1) 38600 nM

CCOC(=O)c1ccccc1O
inactive: max response (CRL-7250) 3.39% | outcome (HEK293) | max response (HaCat [1]) -10.3% | max response (NIH3T3) -7.47% | outcome (HEK293T) | Potency (MCC-13) | Potency (MKL-1)

COc1cc2c3cc1Oc1cc(ccc1O)C[C@@H]1c4c(cc(OC)c(O)c4Oc4ccc(cc4)C[C@@H]3N(C)CC2)CC[N+]1(C)C
inactive: max response (CRL-7250) 1.72% | outcome (HEK293) | max response (HaCat [1]) 1.8% | max response (NIH3T3) 4.48% | outcome (HEK293T) | Potency (MCC-13) | Potency (MCC-26) | Potency (MKL-1)

CC(C(=O)O)c1ccc(C(=O)c2ccccc2)s1 (centres undefined)
inactive: outcome (CRL-7250) | max response (HEK293) 0.794% | outcome (HaCat [1]) | max response (KB-3-1) 0.65% | outcome (HACAT [2]) | Potency (MCC-13) | Potency (MCC-26) | Potency (MKL-1)

Cc1onc(-c2c(F)cccc2Cl)c1C(=O)N[C@@H]1C(=O)N2[C@@H]1SC(C)(C)[C@@H]2C(=O)O
inactive: max response (CRL-7250) -6.01% | outcome (HEK293) | max response (KB-3-1) 3.63% and 6.4% | outcome (KB-3-1) | max response (NIH3T3) -7.78% | outcome (HEK293T)

CO[C@@]1(NC(=O)Cc2cccs2)C(=O)N2C(C(=O)O)=C(COC(N)=O)CS[C@@H]21
inactive: outcome (CRL-7250) | outcome (HEK293) | outcome (HaCat [1]) | outcome (NIH3T3) | outcome (HACAT [2]) | outcome (HEK293T) | Potency (MCC-13) | Potency (MKL-1)

CCCOC(=O)c1ccc(O)cc1
inactive: max response (CRL-7250) 4.61% | max response (HEK293) -6.34% | max response (KB-3-1) -6.63% and -13.7% | max response (NIH3T3) 3.51% | Potency (MCC-13) | Potency (MCC-26) | Potency (MKL-1)

COc1cc(/C=C/C(=O)N2CCN(CC(=O)N3CCCC3)CC2)cc(OC)c1OC
inactive: max response (CRL-7250) -2.29% | max response (HEK293) 1.99% | outcome (HaCat [1]) | outcome (NIH3T3) | outcome (HACAT [2])

COc1ccc(/C=C/C(=O)Nc2ccccc2C(=O)O)cc1OC
inactive: max response (CRL-7250) 2.22% | max response (HEK293) 0.531% | max response (NIH3T3) -8.92%

CC1(C)S[C@@H]2[C@H](NC(=O)[C@H](NC(=O)N3CCN(S(C)(=O)=O)C3=O)c3ccccc3)C(=O)N2[C@H]1C(=O)O
inactive: max response (CRL-7250) 4.22% | max response (HEK293) -0.837% | outcome (HaCat [1]) | outcome (NIH3T3) | outcome (HACAT [2])

CCCSc1ccc2nc(NC(=O)OC)[nH]c2c1
active: Potency (CRL-7250) 5960 nM | Potency (HEK293) 750 nM | Potency (NIH3T3) 1880 nM | Potency (MCC-13) 1680 nM
inactive: max response (HaCat [1]) -6.26%

[O-][n+]1ccccc1SSc1cccc[n+]1[O-]
active: Potency (CRL-7250) 461 nM | Potency (HEK293) 411 nM | Potency (HaCat [1]) 731 nM | Potency (NIH3T3) 164 nM | Potency (MCC-13) 326 nM | Potency (MKL-1) 231 nM

CNC(=O)c1c(I)c(NC(=O)CCCCC(=O)Nc2c(I)c(C(=O)O)c(I)c(C(=O)NC)c2I)c(I)c(C(=O)O)c1I
inactive: max response (CRL-7250) -5.95% | max response (HEK293) -10.9% | max response (NIH3T3) -3.88% | Potency (MCC-13) | Potency (MCC-26) | Potency (MKL-1)

CCCCCCCCCCCCCCCCCC(=O)O
inactive: outcome (HEK293T)

COC(=O)C1=C(C)NC(C)=C(C(=O)OCC(C)=O)C1c1ccccc1[N+](=O)[O-] (centres undefined)
inactive: outcome (HEK293T)

From PubChem BioAssay (NCATS)
